Experimental data as given in PubChem BioAssay AID743445 (Broad Institute, 2014).
Among all 310,000 compounds or so, about 1,700 (0.55%) were called active. Shown is part of a subset that was picked to be rich in actives. Values without a mark were called inactive. Rule as the data show it: active = inhibition above about 50%; inactive = the rest.

The molecules below were run against Histone-lysine N-methyltransferase NSD2 (Homo sapiens) (UniProt O96028) (assay: NSD2 histone methyltransferase inhibitors, primary screen, biochemical, AlphaScreen, single concentration, set 2 (AID 743445)). Details: NSD2 peptide methylation, 120 min, at 12.5 µM, active compounds read high.
Histone-lysine N-methyltransferase NSD2 (Homo sapiens), sequence (O96028 whole entry, looked up): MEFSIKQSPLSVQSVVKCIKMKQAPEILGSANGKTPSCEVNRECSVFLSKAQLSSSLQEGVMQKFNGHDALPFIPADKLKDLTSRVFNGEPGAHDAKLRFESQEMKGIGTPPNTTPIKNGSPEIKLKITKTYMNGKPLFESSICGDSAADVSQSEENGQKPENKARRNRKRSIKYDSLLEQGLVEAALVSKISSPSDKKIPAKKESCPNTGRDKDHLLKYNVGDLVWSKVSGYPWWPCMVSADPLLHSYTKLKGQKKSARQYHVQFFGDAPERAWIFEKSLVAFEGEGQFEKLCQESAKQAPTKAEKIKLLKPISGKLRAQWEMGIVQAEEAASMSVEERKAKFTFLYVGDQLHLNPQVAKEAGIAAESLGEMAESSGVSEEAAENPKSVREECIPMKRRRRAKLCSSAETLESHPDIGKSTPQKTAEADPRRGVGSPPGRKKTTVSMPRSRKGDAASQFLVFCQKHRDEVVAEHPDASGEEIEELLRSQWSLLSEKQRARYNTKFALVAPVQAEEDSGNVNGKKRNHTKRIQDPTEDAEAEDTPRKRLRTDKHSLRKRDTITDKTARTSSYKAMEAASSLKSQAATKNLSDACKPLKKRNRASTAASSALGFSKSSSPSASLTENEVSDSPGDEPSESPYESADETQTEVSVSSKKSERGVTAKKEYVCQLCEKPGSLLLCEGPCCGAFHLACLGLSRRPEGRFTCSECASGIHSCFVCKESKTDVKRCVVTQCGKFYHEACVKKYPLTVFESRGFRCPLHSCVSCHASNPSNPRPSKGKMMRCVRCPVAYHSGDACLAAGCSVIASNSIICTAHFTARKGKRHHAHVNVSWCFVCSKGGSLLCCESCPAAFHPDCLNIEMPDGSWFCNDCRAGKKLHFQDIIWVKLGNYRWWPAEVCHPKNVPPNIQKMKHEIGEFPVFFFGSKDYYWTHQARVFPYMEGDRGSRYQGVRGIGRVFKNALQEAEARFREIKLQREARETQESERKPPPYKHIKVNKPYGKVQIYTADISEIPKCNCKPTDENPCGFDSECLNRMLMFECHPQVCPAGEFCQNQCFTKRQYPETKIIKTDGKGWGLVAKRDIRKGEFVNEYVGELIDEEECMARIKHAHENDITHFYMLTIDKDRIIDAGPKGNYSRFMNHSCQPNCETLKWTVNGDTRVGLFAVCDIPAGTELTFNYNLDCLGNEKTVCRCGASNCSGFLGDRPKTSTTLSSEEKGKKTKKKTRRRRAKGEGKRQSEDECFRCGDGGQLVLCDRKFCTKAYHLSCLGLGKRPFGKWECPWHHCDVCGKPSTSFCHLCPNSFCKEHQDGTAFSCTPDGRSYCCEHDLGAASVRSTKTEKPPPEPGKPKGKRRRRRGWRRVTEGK
With `CCc1nc2c(OCCOc3ccccc3)cccn2c1N(C)C(=O)c1cccs1` the inhibition was -0.996%.
For `CN(C)S(=O)(=O)c1cccc(NC(=O)COC(=O)/C=C/c2cccs2)c1`, the inhibition was -17%.
Molecule `COc1ccc(-n2c(SCC(=O)Nc3ccc4cn[nH]c4c3)nnc2-c2cccnc2)cc1` has an inhibition of 10.9%.
`Fc1ccc2nc(COCc3nc4ccc(F)cc4[nH]3)[nH]c2c1` was tested, and the inhibition was -1.4%.
With `O=C(CSc1nnc(-c2ccccc2O)o1)NC1CCCCC1` the inhibition was 55.7% (active).
`C=CCn1c(=NC(=O)c2ccc(S(=O)(=O)N3CCCC3)cc2)sc2cc(NC(C)=O)ccc21` was tested, and the inhibition was 96.1% (active).
`CCN1CCN(C(=O)C2CCCN(S(=O)(=O)c3ccc(OC)c(OC)c3)C2)CC1` (configuration not stated) gave an inhibition of -0.758%.
`CCOC(=O)N1CCN(CCC(=O)Nc2ccccc2)CC1` gave an inhibition of -3.41%.
`CC(=O)Nc1ccc(-c2ccnc3c2CC(C(=O)NC(C)C)O3)cc1` (configuration not stated) showed an inhibition of -0.999%.
Molecule `Cc1nc([N+](=O)[O-])cn1CC(=O)Nc1ccc2c(c1)OCO2` has an inhibition of -1.66%.
With `COC(=O)c1ccccc1N=Nc1c(C)[nH][nH]c1=O` the inhibition was 0.329%.
For `COc1ccccc1/C=C1\SC(=O)N(CCC(=O)N(C)C2CCS(=O)(=O)C2)C1=O` (configuration not stated), the inhibition was 2.59%.
With `Cn1ncc2c(NNC(=O)Cc3cccc4ccccc34)ncnc21` the inhibition was -5.08%.
`Cc1coc2c(O)cc3c(c12)OC1(N2CCCCC2)C(=O)NCCCC31` (configuration not stated) was tested, and the inhibition was 75.1% (active).
With `CCOC(=O)c1nnn(-c2nc(OC)nc(N(C)C)n2)c1-c1ccccc1` the inhibition was -2.39%.
`COC(=O)c1nc(NC(=O)c2ccc(F)cc2)n[nH]1` gave an inhibition of -3.85%.
`COc1ccc(NC(=O)C2(C)Cc3c(-c4cccc(NC(C)=O)c4)ccnc3O2)cc1OC` (configuration not stated) gave an inhibition of 1.97%.
`Cc1c(NC(=O)Nc2ccccc2)cccc1[N+](=O)[O-]` showed an inhibition of -2.18%.
With `CC(=O)Oc1ccc2c(c1)C(=O)c1ccccc1C2=O` the inhibition was 4.31%.
`CCc1ccccc1NC(=O)CSc1nnc(-c2cccs2)o1` gave an inhibition of 3.02%.
`COc1ccc(C(=O)CSc2nnc(-c3cnccn3)n2-c2ccc(C)cc2)cc1` was tested, and the inhibition was -4.12%.
For `O=C1C=C(NS(=O)(=O)c2ccccc2)C(=O)c2ccccc21`, the inhibition was 16.2%.
`O=C(NC(c1ccc(Cl)cc1)c1cnccn1)C1CCN(Cc2ccc(Cl)cc2)CC1` (configuration not stated) gave an inhibition of -0.128%.
With `Cc1ccc(S(=O)(=O)N(C)C)cc1NC(=O)/C=C/c1cccs1` the inhibition was 57.7% (active).
Molecule `CN1CCN(c2ccc(S(=O)(=O)N3CCCCC3)cc2NC(=O)Cc2ccccc2F)CC1` has an inhibition of 1.27%.
Work on `O=C(CSc1nnc(-c2ccccc2)n1Cc1ccco1)Nc1ccccc1-c1ccccc1` yielded an inhibition of 6.7%.
`CCc1nc2c(OCCOc3ccccc3)cccn2c1N(C=O)Cc1ccc(OC)cc1` was tested, and the inhibition was -1.53%.
In the case of `O=c1[nH]c(CN2CCOCC2)nc2cc(Cl)ccc12`, the inhibition is reported as 108% (active).
With `CCOc1ccc2nc(NC(=O)C3CC3)sc2c1` the inhibition was -0.715%.
`Cc1cc(C)cc(-c2nnc(SCC(=O)NC3CC3)o2)c1` was tested, and the inhibition was 0.103%.
For `Cc1nc2c(OCc3cccc(Cl)c3)cccn2c1N(C)CC1CC1`, the inhibition was 1.55%.
With `COC(=O)/C=C/C(=O)NCc1ccco1` the inhibition was 0.685%.
`COc1cc(NC(=O)COC(=O)c2ccc([N+](=O)[O-])s2)cc(OC)c1OC` was tested, and the inhibition was 72.8% (active).
`CCN1CCCC1CNC(=O)c1cc2cc(OC)c(OC)cc2[nH]1` (configuration not stated) was tested, and the inhibition was 17.7%.
`O=C(CSc1nc2ccccc2s1)N=Nc1c(O)[nH]c2ccccc12` showed an inhibition of 2.59%.
`CSc1nccc(-c2ccc(S(=O)(=O)Nc3ccc(C(O)(C(F)(F)F)C(F)(F)F)cc3)s2)n1` was tested, and the inhibition was 3.98%.
For `O=C(OCC(=O)N1CCN(c2ccccc2)CC1)c1ccc([N+](=O)[O-])s1`, the inhibition was 1.02%.
With `Cc1nc([N+](=O)[O-])cn1CC(=O)Nc1ccc(Cl)cc1` the inhibition was -0.868%.
`COC(=O)c1nc(NC(=O)c2ccc(C(C)(C)C)cc2)n[nH]1` was tested, and the inhibition was -1.33%.
`CCN(CC)S(=O)(=O)c1ccc(N2CCOCC2)c(NC(=O)C(C)Oc2ccc(F)cc2)c1` (configuration not stated) gave an inhibition of -1.83%.
For `CC(=O)N1CCc2cc(S(=O)(=O)NCCC(=O)N3CCCC3)ccc21`, the inhibition was -3.38%.
In the case of `COc1ccc(OC)c(NC(=O)CCN2CCC(C)CC2)c1`, the inhibition is reported as 0.958%.
`COC(=O)[C@H](Cc1ccccc1)NC(=O)Nc1ccc(OC)cc1` was tested, and the inhibition was -1.09%.
In the case of `CC1CCN(CCC(=O)Nc2ccccc2)CC1`, the inhibition is reported as 51.1% (active).
Work on `CCN(CC)c1ccc(NC(=O)c2ccc(Cl)nc2)cc1` yielded an inhibition of 2.22%.
Work on `COCC(C)n1c(SCc2ccc(C(=O)OC)o2)nc2ccccc2c1=O` (configuration not stated) yielded an inhibition of -0.047%.
In the case of `Cc1ccccc1CS(=O)(=O)Cc1ccc(C(=O)Nc2ccc(Cl)cc2)o1`, the inhibition is reported as 1.09%.
With `COc1ccc(-c2cc(-c3nnc(SCC(=O)Nc4cccc5ccccc45)n3N)[nH]n2)cc1` the inhibition was -2.83%.
For `CCOC(=O)[C@]12CCCC=C1N(CCC1=CCCCC1)C(=O)[C@H](CC(=O)NCCCCc1ccccc1)C2`, the inhibition was 1.69%.
`COc1ccc(S(=O)(=O)NCCCc2ccccc2)cc1` was tested, and the inhibition was -2.03%.
`CN(C(=O)CCN1C(=O)/C(=C/c2ccccc2F)SC1=S)C1CCS(=O)(=O)C1` (configuration not stated) gave an inhibition of -1.43%.
Work on `CCC(=O)N1CCc2cc(S(=O)(=O)CCC(=O)N3CCN(c4ccccc4F)CC3)ccc21` yielded an inhibition of -2.83%.
In the case of `COc1cccc(-c2ccc3c(c2)N(Cc2ccccc2OC)C(=O)C(C)S3)c1` (configuration not stated), the inhibition is reported as -0.375%.
With `Cc1cc(C)cc(N(CC(=O)NCCSCc2ccco2)S(C)(=O)=O)c1` the inhibition was 7.95%.
In the case of `Nc1[nH][nH]c(=O)c1N=Nc1ccc2c(c1)OCO2`, the inhibition is reported as 4.47%.
In the case of `COC(=O)c1nc(NC(=O)c2ccccc2)n[nH]1`, the inhibition is reported as 64.1% (active).
For `COc1ccc(S(=O)(=O)/N=C2\C=C(NS(=O)(=O)c3ccccc3)C(=O)c3ccccc32)cc1`, the inhibition was 116% (active).
In the case of `COc1ccc(C(C)NC(=O)C23CC4CC(CC(C4)C2)C3)cc1` (configuration not stated), the inhibition is reported as 0.365%.
`C=CCNC(=O)CCCOc1cccc(C)c1` showed an inhibition of -2.74%.
`Cc1ccc(Cn2cc(COC(=O)N(C)Cc3ccccc3)nn2)cc1` gave an inhibition of -1.9%.
`O=C(Cc1cccs1)Nc1nnc(C2CC2)s1` gave an inhibition of 3.72%.
`C=CCc1cccc2cc(C(=O)Nc3ccc(NC(C)=O)cc3)c(=O)oc12` was tested, and the inhibition was 52.4% (active).
For `COc1ccc(-c2cc(-c3nnc(SCc4ccc([N+](=O)[O-])cc4)n3N)[nH]n2)cc1`, the inhibition was -2.18%.
`CCN1CCCC1CNc1ncnc2c1[nH]c1ccc(F)cc12` (configuration not stated) was tested, and the inhibition was 74.6% (active).
Work on `N#Cc1ccc(CSc2nnc(-c3ccccn3)n2-c2ccc(Cl)cc2)cc1` yielded an inhibition of 3.24%.
For `O=C(NCc1ccc(Cl)cc1)C1CCCN(c2nc3ccccc3o2)C1` (configuration not stated), the inhibition was -10.7%.
In the case of `CCN(CC)CCCC(C)n1c2nc(=O)[nH]c(=O)c-2nc2cc(Cl)ccc21` (configuration not stated), the inhibition is reported as 187% (active).
For `O=C(CNC(=O)C1COc2ccccc2O1)N/N=C/c1cc(Br)c(O)c(Br)c1` (configuration not stated), the inhibition was 26.9%.
For `CCOC(=O)c1nnn(-c2nonc2OC)c1-c1ccccc1`, the inhibition was 113% (active).
With `O=[N+]([O-])c1ccccc1Nc1ccc(O)cc1` the inhibition was 81% (active).
For `Cc1ccc(NC(=O)c2cc(C)nn2-c2ccccc2)c(C)c1`, the inhibition was -1.54%.
With `Cc1cccc(OCCC(=O)Nc2ccccc2C(N)=O)c1` the inhibition was 93.5% (active).
In the case of `Cc1cccc(OCC(=O)Nc2ccccc2F)c1`, the inhibition is reported as 12.4%.
`COc1cc(C(=S)NC2CCCCC2)ccc1O` showed an inhibition of 6.51%.
Work on `CC(C)(C)c1ccc(CSc2nnc(-c3cccs3)o2)cc1` yielded an inhibition of -3.66%.
With `CN(C(=O)CN1C(=O)S/C(=C\c2ccccc2F)C1=O)C1CCS(=O)(=O)C1` (configuration not stated) the inhibition was 71.1% (active).
Work on `C=CCc1cccc2cc(C(=O)NC3CCCC3)c(=O)oc12` yielded an inhibition of -2.76%.
Work on `CCc1nc2ccc(C(=O)NCc3ccc(OC)cc3)cn2c1N(CC)Cc1cccc(Br)c1` yielded an inhibition of -0.31%.
With `CCC(=O)N1CCc2cc(S(=O)(=O)NC(C(=O)N3CCc4ccccc4C3)C(C)C)ccc21` (configuration not stated) the inhibition was 59.8% (active).
With `COc1ccc(CSc2nnc(SCC(=O)Nc3ccccc3C(F)(F)F)s2)cc1` the inhibition was 0.831%.
`O=S(=O)(c1ccccc1)N1CCC(c2nc3ccccc3o2)CC1` showed an inhibition of -2.44%.
In the case of `COc1cccc(-c2cc3nc(NCc4ccccc4OC)n(C)c(=O)c3s2)c1`, the inhibition is reported as -2.63%.
For `C=CCNCCCCOc1ccccc1`, the inhibition was 73.8% (active).
`COc1cccc(CSc2nnc(-c3cccnc3)n2Cc2ccccc2)c1` gave an inhibition of 2.07%.
`CC(=O)c1cc(-c2ccccc2)n(CCC(=O)NC2CCCCCC2)c1C` showed an inhibition of 1.47%.
`CCCC(=O)N1CCC1(C)C(=O)NCc1ccc(C(C)C)cc1` (configuration not stated) was tested, and the inhibition was 0.789%.
In the case of `COc1ccccc1CCNC(=O)C1CCN(c2nc(C)cc(C)n2)CC1`, the inhibition is reported as -3.97%.
`COc1ccc(C(=O)N2CCCCC2c2cc(C(=O)Nc3ccc(F)c(Cl)c3)no2)cc1` (configuration not stated) was tested, and the inhibition was -0.843%.
`CCOC(=O)c1c(C)[nH]c2c1-c1ccccc1C(=O)C2=O` was tested, and the inhibition was 82.9% (active).
`Cc1ccc(CC2(C)C(=O)Nc3ccc(OC(F)(F)F)cc32)cc1` (configuration not stated) showed an inhibition of -1.93%.
`Cc1ccc(S(=O)(=O)N/N=C(\c2ccccc2)C2CC2)cc1` gave an inhibition of -5.26%.
In the case of `Cc1nc2cc(NC(=O)NCc3ccccc3)ccc2o1`, the inhibition is reported as -1.07%.
